For 12 compounds, outcome and AC50 results are on record in PubChem BioAssay (EPA / NIEHS).

Activity calls are given as the source filed them. How the source made its calls: active means hit-call score of the fitted dose curve at least 0.9, where 1 is the maximum; inactive means score below 0.9.

The first test can be described thus: CCTE_Shafer_MEA_acute_burst_percentage_mean: CCTE's Neural Acute Assay for Percentage of Spikes in a Burst, Shafer Lab (AID 2284017).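 On AC50: curve fitted for loss of signal so potency reflects decreased burst percentage.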 Put shortly:
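Primary rat cortical neurons on 48-well MEA plates, treated on DIV 13 or 15 at 0.03-40 uM. Spikes detected at 8x rms noise at 37C; percent change from 40-min baseline to 40-min post-dose recording, fitted versus DMSO.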
Consider `O=C(CCCN1CCC(O)(c2ccc(Cl)cc2)CC1)c1ccc(F)cc1`, for which the call was inactive.
On the same count and under the same terms, to `CCCCC=O` belongs “inactive”; to `CCCCc1oc2ccccc2c1C(=O)c1cc(I)c(OCCN(CC)CC)c(I)c1`, “inactive”; to `CCCCCCCCCCCC`, “inactive”.
Regarding `CN(C)CCOC(c1ccccc1)c1ccccc1`, the AC50 was 5 µM (active).
Turning to `Oc1ccc(Cc2ccccc2O)cc1`, the compound was classed as inactive.
As to `OCC(CO)(CBr)CBr`, the call was inactive.
For `Oc1c(Cl)cc(Cl)cc1Sc1cc(Cl)cc(Cl)c1O`, the AC50 was 7.11 µM (active).
The same measure, in the same setting: to `CCC(C)c1ccccc1O` (stereo not drawn) belongs 7.61 µM (active); to `N=C(N)c1ccc(OCCCCCOc2ccc(C(=N)N)cc2)cc1`, 26.9 µM (active).
As for `O=C1NS(=O)(=O)c2ccccc21`, the result was inactive.
As for `CC(=O)Nc1ccc(O)cc1`, the result was inactive.

The nature of a further test: CCTE_Shafer_MEA_acute_burst_percentage_std: CCTE's Neural Acute Assay for Standard Deviation of Burst Percentage, Shafer Lab (AID 2284018).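 Further: fitted in the negative direction so actives lower burst percentage SD.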 In a few lines: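 Value is percent change from baseline in the across-electrode SD of spikes-in-bursts percentage, wells with >/= 10 active electrodes. Acute 40-min exposure to 0.03-40 uM on DIV 13 or 15 rat cortical cultures, recorded at 37 C after 40-min baseline.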
For `O=C(CCCN1CCC(O)(c2ccc(Cl)cc2)CC1)c1ccc(F)cc1`, the outcome was inactive.
The same measure, in the same setting: the value for `CCCCC=O` was “inactive”; that for `CCCCc1oc2ccccc2c1C(=O)c1cc(I)c(OCCN(CC)CC)c(I)c1` was “inactive”.
Still for that read-out and setting: to `CCCCCCCCCCCC` belongs “inactive”; to `CN(C)CCOC(c1ccccc1)c1ccccc1`, “inactive”; to `Oc1ccc(Cc2ccccc2O)cc1`, “inactive”.
On the same count and under the same terms, to `OCC(CO)(CBr)CBr` belongs “inactive”; to `Oc1c(Cl)cc(Cl)cc1Sc1cc(Cl)cc(Cl)c1O`, “inactive”.
Consider `CCC(C)c1ccccc1O` (stereo not drawn), for which the compound was called inactive.
In the case of `N=C(N)c1ccc(OCCCCCOc2ccc(C(=N)N)cc2)cc1`, the AC50 is 31.8 µM (active).
Take `O=C1NS(=O)(=O)c2ccccc21`: the call was inactive.
Same read-out and setting: the value for `CC(=O)Nc1ccc(O)cc1` was “inactive”.

Another test in a line: CCTE_Shafer_MEA_acute_per_network_burst_spike_number_mean: CCTE's Neural Acute Assay for Average Number of Spikes in a Network Burst, Shafer Lab (AID 2284019).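 On AC50: curve fitted for loss of signal so actives reduce spikes per network burst.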 In a few lines:
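Percent change from baseline in mean spikes per network burst, spikes detected at 8x rms noise. Each compound at 0.03-40 uM in at least three wells of rat cortical cultures, recorded 40 min before and 40 min during exposure.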
For `O=C(CCCN1CCC(O)(c2ccc(Cl)cc2)CC1)c1ccc(F)cc1`, the AC50 is 0.451 µM (active).
For the compound `CCCCC=O`, the compound was called inactive.
Same read-out and setting: to `CCCCc1oc2ccccc2c1C(=O)c1cc(I)c(OCCN(CC)CC)c(I)c1` belongs “inactive”; to `CCCCCCCCCCCC`, “inactive”; to `CN(C)CCOC(c1ccccc1)c1ccccc1`, “inactive”.
On the same count and under the same terms, to `Oc1ccc(Cc2ccccc2O)cc1` belongs “inactive”; to `OCC(CO)(CBr)CBr`, “inactive”; to `Oc1c(Cl)cc(Cl)cc1Sc1cc(Cl)cc(Cl)c1O`, “inactive”.
The same measure, in the same setting: to `CCC(C)c1ccccc1O` (stereo not drawn) belongs “inactive”; to `N=C(N)c1ccc(OCCCCCOc2ccc(C(=N)N)cc2)cc1`, “inactive”.
As to `O=C1NS(=O)(=O)c2ccccc21`, the compound was classed as inactive.
Take `CC(=O)Nc1ccc(O)cc1`: the call was inactive.

A further test in a line: CCTE_Shafer_MEA_acute_network_burst_percentage: CCTE's Neural Acute Assay for Percentage of Network Bursts, Shafer Lab (AID 2284022).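 Further: curves fitted for loss so actives lower network burst percentage.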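 On outcome: rat primary cortical neuron networks on multiwell MEA recorded 40 min.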 In a few lines:
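Network burst percentage (spikes in network bursts divided by total spikes) recorded at 37 C over 40 min baseline and 40 min after compound, 0.03-40 uM, in rat cortical cultures at DIV 13 or 15. Analysed as percent change from baseline versus DMSO.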
For `O=C(CCCN1CCC(O)(c2ccc(Cl)cc2)CC1)c1ccc(F)cc1`, the compound was classed as inactive.
Consider `CCCCC=O`, for which the AC50 was 32.7 µM (active).
Turning to `CCCCc1oc2ccccc2c1C(=O)c1cc(I)c(OCCN(CC)CC)c(I)c1`, the call was inactive.
The same measure, in the same setting: the value for `CCCCCCCCCCCC` was “inactive”.
For the compound `CN(C)CCOC(c1ccccc1)c1ccccc1`, the AC50 is 7.74 µM (active).
For `Oc1ccc(Cc2ccccc2O)cc1`, the call was inactive.
Still for that read-out and setting: the value for `OCC(CO)(CBr)CBr` was “inactive”.
Turning to `Oc1c(Cl)cc(Cl)cc1Sc1cc(Cl)cc(Cl)c1O`, the AC50 was 7.49 µM (active).
On the same count and under the same terms, to `CCC(C)c1ccccc1O` (stereo not drawn) belongs 5 µM (active).
Consider `N=C(N)c1ccc(OCCCCCOc2ccc(C(=N)N)cc2)cc1`, for which the compound was classed as inactive.
The same measure, in the same setting: to `O=C1NS(=O)(=O)c2ccccc21` belongs “inactive”.
Same read-out and setting: to `CC(=O)Nc1ccc(O)cc1` belongs “inactive”.

For orientation: AC50 means the concentration at which the activity in the assay is half-maximal.
